# Source: PubChem BioAssay (National Center for Advancing Translational Sciences (NCATS))
# An excerpt weighted towards active compounds, which were near 3.6% of everything screened.
# PLK1 PBD block – inhibitors of human PLK1 polo-box domain binding; P53350; Plk1 PBD binding of FITC phosphopeptide, fluorescence polarization; Potency, µM, inactives show max response, negative = inhibition, most hits filed as inhibitors; hit rate 2.8% among 360,000; AID 720504; further: potency means the concentration at half of the fitted maximal effect; series mostly up to about 57 µM; on the % scale 0 is the no-effect control and ±100 the full control effect; nearly all actives have a fitted effect of over 65% in size
# Rango release inh – prevents RanGTP from dissociating the Rango-importin beta complex; Biochemical FRET Rango-importin beta, RanGTP-induced dissociation; Potency, µM (titrated, usually from 46.1 µM), without a hit: at the highest dose activity change, negative = inhibition; hit rate 0.071% among 340,000; AID 540253; calls by dose curve; further: potency means the concentration at half of the fitted maximal effect; % of control where 0% means no effect; nearly all actives have a fitted effect of over 45% in size
#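 FRET read at 45 min, room temperature: inhibitors block the CFP/YFP signal rise when RanGTP (0.6 uM Ran, 2 mM GTP, 0.2 uM RCC1) frees Rango (0.1 uM) from importin beta (0.25 uM). Pre-read after 5 min compound exposure flags interference.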
# PI5P4K alpha inh – blocks human PI5P4K alpha kinase activity; P48426; PI5P4Kalpha enzyme, ADP-Glo luminescence, 60 min; stronger effect = lower value; max response, %; hit rate 1.2% among 330,000; AID 652105; active means max response of -50% or lower; inconclusive means between -30% and -50%; inactive means -30% or higher; further: value at the top dose of about 77 µM; on the % scale 0 is the no-effect control and ±100 the full control effect
#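 Reactions run in 0.038 M HEPES pH 7.4, 0.28 mM EGTA, 0.1% CHAPS and 5% DMSO, with PI5P4Kalpha, substrate, compound and 5 microM ATP final, one hour at room temperature. Readout is ADP-Glo luminescence.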
# KAT2A inh – inhibitors of human GCN5L2 histone acetyltransferase | Q92830 | GCN5L2 HAT assay, ThioGlo1 CoA-SH fluorescence | Potency, µM (doses to about 58.9 µM), without a hit: at the highest dose activity change, negative = inhibition, actives largely listed as inhibitors | hit rate 0.21% among 390,000 | AID 504327; further: potency means the concentration at half of the fitted maximal effect; on the % scale 0 is the no-effect control and ±100 the full control effect
#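 GCN5L2 (20nM final) in 50mM HEPES, 0.1mM EDTA pH 7.5, 0.01% Tween-20 was preincubated 15 min at room temperature with compound, then given ThioGlo1 (50uM), H3(1-25) peptide (75uM) and acetyl-CoA (70uM); CoA-thiol fluorescence (Ex340/Em540) was read at 0 and 20 min.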
# Rango complex inh – inhibitors of Rango-importin beta complex formation; Rango CFP/YFP FRET sensor + importin beta, 45 min; Potency, µM (highest dose often 92.2 µM), for the others: at the top dose inhibition of complex formation; Q14974; hit rate 0.031% among 340,000; AID 540263; calls by dose curve;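 further: potency means the concentration at half of the fitted maximal effect; 0% = DMSO wells and 100% = buffer wells lacking importin beta; nearly all actives have a fitted effect of over 15% in size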
#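 Inhibition scored from the CFP 486 nm/YFP 530 nm FRET ratio 45 min after adding 0.125 microM importin beta to 50 nM Rango biosensor preincubated 5 min with compound (room temperature, PBS with DTT, Tween-20, BSA). No-importin wells as positive control.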
# VDR inh – blocks the human vitamin D receptor; P11473; VDR-SRC2-3 peptide fluorescence polarization, 2 h; Potency, µM, for inactives: max response, negative = inhibition, actives largely listed as inhibitors; hit rate 0.93% among 400,000; further: potency means the concentration at half of the fitted maximal effect; on the % scale 0 is the no-effect control and ±100 the full control effect
# Target sequence (P11473 whole entry, looked up): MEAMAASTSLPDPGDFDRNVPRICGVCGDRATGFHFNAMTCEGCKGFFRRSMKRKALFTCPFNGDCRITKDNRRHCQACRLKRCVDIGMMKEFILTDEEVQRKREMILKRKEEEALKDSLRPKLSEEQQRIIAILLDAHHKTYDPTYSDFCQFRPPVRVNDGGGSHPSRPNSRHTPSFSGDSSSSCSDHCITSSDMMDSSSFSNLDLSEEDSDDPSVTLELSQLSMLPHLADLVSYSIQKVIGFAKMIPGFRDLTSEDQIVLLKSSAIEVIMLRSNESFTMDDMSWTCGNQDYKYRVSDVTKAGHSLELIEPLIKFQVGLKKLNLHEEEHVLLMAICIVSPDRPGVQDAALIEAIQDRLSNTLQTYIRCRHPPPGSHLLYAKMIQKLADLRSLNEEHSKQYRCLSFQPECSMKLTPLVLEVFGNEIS
#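 FP read-out; VDR + SRC2-3 coactivator peptide; 23 nl compound by pintool; 2 h RT incubation; reagents held at 4 deg C, protected from light.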
# Numbers without * were called inactive; ? = inconclusive; . = not tested or not shown; ! = not confirmed by another sample; [ ] = remark or other dose. Unless noted, the call rests on the fitted dose curve; in most records, active means well fitted curve in the direction sought with a large enough effect; inconclusive means small, poorly fitted or top-dose-only effect, or another doubt; inactive means no such curve, though single readings can be large; an effect the other way counts as inactive or inconclusive.
SMILES,PLK1 PBD block,Rango release inh,PI5P4K alpha inh,KAT2A inh,Rango complex inh,VDR inh
Cc1cccc(NC(=O)CCc2c(C)nn(-c3ccc(N4CCOCC4)nn3)c2C)c1,-5%,11%,1,-4%,0%,-12%
Cc1ccc(/C=C2/NC(=O)N(Cc3ccc(Br)cc3)C2=O)o1,-8%,-14%,?,?,?,?
CCCN(CCC)CCNC(=O)Cn1ncc2c([nH]c3ccc(C)cc32)c1=O,.,.,.,3%,.,3%
NCC(O)COc1cccc2ccccc12 (stereo unspecified),.,.,.,11%,.,7%
CC(/C=N/N1CCN(c2ccc(C)cc2)CC1)=C\c1ccccc1,-14%,-14%,2,0%,-1%,13%
O=C(CCN1CCCCC1)c1ccc2c(c1)OCO2,?,3%,-2,-4%,3%,45µM*
Cc1cccn2c(=O)c(/C=C(\C#N)C(=O)NC3CCS(=O)(=O)C3)c(Oc3ccccc3Cl)nc12 (stereo unspecified),-28%,?,-2,-18%,?,18µM*
CC(=O)c1cccc(NC(=O)Cn2cnc(S(=O)(=O)N3CCCC3)c2)c1,4%,-1%,-1,-2%,-1%,3%
Cc1ccccc1Oc1nc2c(C)cccn2c(=O)c1/C=C(\C#N)C(=O)NC1CCS(=O)(=O)C1 (stereo unspecified),-11%,?,0,0%,?,40µM*
Cc1ccc2ccc3cc(C(=O)N4CCN(c5ccccc5)CC4)nc3c2[nH]1,.,.,.,11%,.,3%
CC(=O)Nc1ccc(S(=O)(=O)NC(CC(=O)N(C)Cc2ccccc2)C(C)C)cc1 (stereo unspecified),3.4µM*,26%,-53*,-1%,-1%,-14%
O=c1cc(-c2ccccc2)nc2c(-c3ccccc3)c(C(F)(F)F)[nH]n12,17µM*,-12%,7,?,0%,-22%
CCOc1ccc2nc3cc(N)ccc3c(N)c2c1,.,.,.,?,.,13µM*
CCOc1ccc(NS(=O)(=O)c2ccc3c(c2)N(C(C)=O)CC3)cc1,-6%,3%,7,0%,-3%,3%
Cc1[nH][nH]c(=O)c1C(c1ccc(-c2cccc(Cl)c2)o1)c1c(C)[nH][nH]c1=O,12µM*,15%,-15,-10%,-2%,?
CC(=O)Nc1ccc(S(=O)(=O)NC(CC(=O)NCCc2ccccc2)C(C)C)cc1 (stereo unspecified),-7%,0%,.,2%,2%,-1%
CCc1ccc(CN2C(=O)c3ccccc3C2C(=O)NC2CCCCCC2)cc1 (stereo unspecified),.,.,.,3%,.,-5%
O=C(CCC(=O)N(CC(=O)NC1CCCCC1)CC1CCCO1)Nc1nccs1 (stereo unspecified),27µM*,1%,-8,-7%,0%,-7%
Cc1cc(C)nc(/N=C2\NC(=O)CC(C(=O)O)N2c2ccc(C)c(C)c2)n1 (stereo unspecified),24µM*,-4%,-22,0%,1%,50µM*
C=CCOc1c(Br)cc(CNn2cn[nH]c2=S)cc1OC,-15%,-2%,-8,4%,2%,-16%
O=C(O)c1cccc(NC(=O)c2ccccc2)c1,-14%,?,-6,.,-3%,25%
COc1ccc(C2C(=O)N(C3CCCCCC3)CC(=O)N2CCC2=CCCCC2)cc1 (stereo unspecified),.,.,.,-1%,.,8%
COC(=O)c1c(NC(=O)C2COc3ccccc3O2)sc2c1CCN(C(C)=O)C2 (stereo unspecified),8%,-20%,26,-10%,?,11%
O=C(NNC(=O)c1sccc1-n1cccc1)c1ccccc1,24µM*,-15%,-17,-7%,-5%,-21%
Nc1ccc(-c2c3ccc(=O)cc-3oc3cc(O)ccc23)cc1C(=O)O,13µM*,?,-12,-3%,?,0%
SMILES,PLK1 PBD block,Rango release inh,PI5P4K alpha inh,KAT2A inh,Rango complex inh,VDR inh
Cc1cc(/C=C(/C#N)c2nc3ccccc3[nH]2)c(C)n1-c1cccc([N+](=O)[O-])c1,-14%,-25%,-9,-4%[0.501 µM],-1%,-1%
Cc1c(C(=O)O)sc2nc(CSc3nnc(-c4ccc(F)cc4)n3C)[nH]c(=O)c12,-18%,-7%,?,-6%,?,-2%
COc1ccc(-c2coc3cc(O)ccc3c2=O)c(O)c1O,.,.,.,?,.,50µM*
CCOCc1nnc(NC(=O)c2ccc(OC)cc2)s1,-2%,11%,1,1%,-3%,25%
c1cncc(-c2nn3cnnc3s2)c1,-6%,-12%,1,-21%,-2%,17%
Cc1nn(-c2ccccc2)c(-n2cccc2)c1C(=O)NCCCN1CCN(c2ccccc2F)CC1,.,.,.,-5%,.,13%
CCCOc1ccc(-c2nn(-c3ccccc3)cc2/C=C2\SC(N)=NC2=O)cc1,7%,?,-1,-11%,?,1%
Fc1ccc(-c2nc(Nc3cccc(C(F)(F)F)c3)nc3c2COc2ccccc2-3)cc1,.,.,.,-20%,.,6%
CC(C)(C)c1ccc(-c2nc3cc(NC(=O)c4cccc(Br)c4)ccc3o2)cc1,.,.,.,-9%,.,-9%
CC[C@H]1C(c2ccc(F)cc2)=NN(c2ccccc2)[C@@H]1CO,-4%,?,7,40µM*!,?,-8%
O=C1/C(=C\c2cccnc2)Sc2ccccc21,24µM*,?,-17,-3%,?,?
CC(C)[C@H](NC(=O)OC(C)(C)C)c1nnc(S(=O)(=O)Cc2c(F)cccc2Cl)o1,9.5µM*,-2%,.,-2%,3%,?
Nc1nc(SCC(=O)Nc2ccc(Cl)cn2)n[nH]1,30µM*,-4%,1,-11%,-2%,-6%
Cc1ccc(-c2ccccc2NC(=O)CS(=O)CC(=O)Nc2ccc(C)c(Cl)c2)o1 (stereo unspecified),19µM*,-14%,0,-4%,?,45µM*
Cc1cccc(OCc2nnc(SCC(=O)NCCc3ccccc3)o2)c1,-3%,19%,.,-1%,-1%,-9%
C=C(C(=O)c1ccccc1)C(C)CC(=O)c1ccccc1 (stereo unspecified),-8%,0%,7,-15%,11%,79µM*
COc1ccc(C(=O)N(Cc2ccco2)Cc2cccs2)c(O)c1,-13%,-7%,0,-2%,0%,4%
Cc1cc(C(=O)O)ccc1-n1c(C)cc(/C=C2\SC(=O)NC2=O)c1C,-9%,-24%,-58*,1%,-1%,-19%
CCOC(=O)C1CCCN(C(=O)c2ccc(CS(=O)(=O)c3ccc(C)cc3)o2)C1 (stereo unspecified),-27%,-2%,?,-7%,-8%,-3%
Cc1cc2cc(CNC(=O)c3cccs3)ccc2n1C,27µM*,?,-7,-7%,0%,-14%
CCCCN(CC)CCCNC(=O)CCN1N=C(c2ccc(OC)cc2)CCC1=O,.,.,.,-2%,.,0%
CCC(Cn1nnc2ccccc2c1=O)NC(=O)Nc1ccc(C)cc1C (stereo unspecified),.,.,.,-5%,.,-1%
Cc1ccccc1NC(=O)C1Cc2ccccc2CN1C(=O)c1ccco1 (stereo unspecified),1%,-5%,?,-2%,-1%,8%
